Experimental data taken from PubChem BioAssay AID1634 (National Center for Advancing Translational Sciences (NCATS), 2009).
In all, about 260,000 compounds went through this assay and about 150 (0.058%) were called active. This is one part of a sample in which actives are shown more often than they occur. Calls follow the shape of the dose curve; as a rule, active = well fitted inhibition curve with a large enough effect; inconclusive = small, poorly fitted or top-dose-only effect; inactive = no such curve, though single readings can be large or run the other way.

molecular target: Pyruvate kinase PKM (Homo sapiens) (UniProt P14618); assay: qHTS Assay for Inhibitors of Human Muscle isoform 2 Pyruvate Kinase; settings: purified PKM2, ATP generation, Kinase-Glo luminescence; series mostly up to 57.5 µM; activity change, negative = inhibition: at the top concentration; also: nearly all actives have a fitted effect of over 60% in size;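 as to activity change, negative = inhibition: plate controls were uninhibited enzyme wells for no effect and no-enzyme wells for full effect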
Sequence (P14618 whole entry, looked up, canonical isoform): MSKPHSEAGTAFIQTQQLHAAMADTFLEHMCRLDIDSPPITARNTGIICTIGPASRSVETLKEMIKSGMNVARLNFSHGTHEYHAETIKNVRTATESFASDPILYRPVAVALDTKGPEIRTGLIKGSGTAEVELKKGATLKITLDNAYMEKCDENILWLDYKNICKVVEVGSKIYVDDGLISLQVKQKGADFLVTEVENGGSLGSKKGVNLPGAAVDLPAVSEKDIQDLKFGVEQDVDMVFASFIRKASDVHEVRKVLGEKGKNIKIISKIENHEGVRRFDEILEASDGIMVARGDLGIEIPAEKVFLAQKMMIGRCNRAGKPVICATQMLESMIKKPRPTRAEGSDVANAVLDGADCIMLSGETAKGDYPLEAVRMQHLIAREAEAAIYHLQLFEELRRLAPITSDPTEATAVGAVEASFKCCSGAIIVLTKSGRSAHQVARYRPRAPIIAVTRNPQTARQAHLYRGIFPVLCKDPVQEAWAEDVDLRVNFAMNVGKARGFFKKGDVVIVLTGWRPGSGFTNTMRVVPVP
Description: NIH Chemical Genomics Center [NCGC] Matthew G. Vander Heiden, M.D., Ph.D. [Harvard Medical School, 77 Avenue Louis Pasteur, Boston, MA 02115] […] ATP generation was detected in a coupled reaction by luciferase-mediated luminescence, an ATP-dependent process. […] The enzyme was assayed at an intermediate level of activity to screen for both inhibitors and activators.
NCGC Assay Protocol Summary: Three uL of substrate mix (at r.t.) in assay buffer (50 mM Imidazole pH7.2, 50 mM KCl, 7 mM MgCl2, 0.01% Tween 20, 0.05% BSA) was dispensed into white solid bottom 1,536 well microtiter plates so that the final concentrations of substrates in the assay were 0.1 mM ADP and 0.5 mM PEP. 23 nL of compound were delivered by a pin tool and 1 uL of enzyme mix in assay buffer (4 degree Celsius) was added. Plates were incubated at room temperature for 1 hour. Two uL of detection mix (Kinase-Glo, Promega; at 4 degree Celsius protected from light) was added and luminescence read by a ViewLux (Perkin Elmer) at 5 second exposure/plate. Data were normalized to the uninhibited and AC100 inhibition (no enzyme). To monitor activation, the first column contained a titration of the activator, NCGC00031955-01 (16-point 1:2 dilutions in duplicate starting at 57 uM) and the first 16 rows of column 4 contained 57 uM of NCGC00031955-01.
Potency is read from the fitted curve at half-maximal effect.

Activity change, negative = inhibition, inactive:
O=C(Cc1cccs1)Nc1nnc(SCc2ccc(F)cc2)s1 45.8%
O=C(Nc1ccccc1)c1nnsc1S(=O)(=O)c1ccc(Cl)cc1 32.3%
CC1=C(C)CC2C(=O)N(c3cccc4ccccc34)C(=O)C2C1 (stereo unspecified) 33.7%
Nc1cccc(S(=O)(=O)Nc2ccc(SC(F)F)cc2)c1 131%
COc1cccc(NC(=O)CSc2nnc(Cc3ccc(OC)c(OC)c3)o2)c1 65.6%
COc1ccccc1C(=O)N/C(=C/c1ccco1)C(=O)Nc1ccc(C(=O)O)cc1 30.1%
CN(C)N=Nc1ccc2nc[nH]c2c1 85.6%
COc1cccc(CNC(=O)CCC2CCCN(C(=O)c3cc(C)[nH]n3)C2)c1 (stereo unspecified) 58.5%
COC(=O)[C@@]1(Cc2ccccc2)[C@H]2c3cc(C(=O)N4CCCC4)n(Cc4ccc(C)o4)c3C[C@H]2CN1C(=O)c1ccccc1 69%
CCOC(=O)c1c(C)oc2cc(Br)c(OCC(N)=O)cc12 2.63%
Cc1cc(NC(=O)CSc2nnc(-c3ccc(Cl)s3)o2)no1 98.8%
N#Cc1c2c(c(N3CCN(CCO)CC3)n3c1nc1ccccc13)CCCC2 -3.81%
CCC(C)(C)NC(=O)C1c2ccccc2Oc2ccccc21 30.6%
CN(CCc1ccccc1)c1ccc([N+](=O)[O-])cn1 41.5%
S=c1[nH]nc(-c2cccs2)n1/N=C/c1cn(-c2ccccc2)nc1-c1ccc(Cl)cc1 39.3%
Cc1cc(C)c(S(=O)(=O)N2C=CC(C(F)(F)F)=NCC2)c(C)c1 41.1%
S=c1nc(C23CC4CC(CC(C4)C2)C3)nc2sccn12 -3.34%
Cc1ccc(Cn2c(SCC(=O)N/N=C/c3ccccc3OCC(=O)O)nc3ccccc32)cc1 50.4%
O=C(CSc1ccc(-c2ccco2)nn1)Nc1cccc(F)c1 31%
CCc1nnc(NC(=O)CSc2nc3c(c(=O)n2-c2ccccc2OC)SCC3)s1 30.9%
O=C(NCc1ccccn1)c1ccc2nc(-c3ccco3)c(-c3ccco3)nc2c1 29.2%
CCC1CCCCN1CCCNC(=O)Cn1nc(-c2ccccc2)ccc1=O (stereo unspecified) 37.6%
Cc1cc(-c2ccc(/C=N/n3cnnc3)o2)c([N+](=O)[O-])cc1C 36.9%
Cc1ccc(CNC(=O)C2CCCN2C(=O)NCc2ccccc2)cc1 (stereo unspecified) -1.6%
CC(=O)c1cc(C#N)c(SCC(=O)Nc2nccs2)nc1C 86.5%
O=[N+]([O-])c1cc(Br)c(O)c(/C=N/Nc2nc3ccccc3s2)c1 59.9%
O=[N+]([O-])c1ccccc1Nc1ccc(O)cc1 41.2%
O=c1[nH]c(-c2cccs2)nc2ccccc12 -18.3%
CN1CCCN(S(=O)(=O)c2ccc3c(c2)OCCO3)CC1 99.8%
Nc1ccccc1Sc1cc(Cl)nnc1Cl 35.4%
Cc1cc(C)n(-c2ccc3nncn3n2)n1 61.7%
COC(=O)C1=C(C)NC(=O)CC1c1ccccc1OC (stereo unspecified) 79.9%
Cc1ccnc(Nc2nc3ccccc3s2)n1 71.4%
CC1CC(c2ccccc2)n2nc(NC(=O)c3cccs3)nc2N1 (stereo unspecified) 90.6%
COc1ccc(S(=O)(=O)Nc2ccc(F)cc2)c(C)c1C 32.9%
CCNc1nc(NC(C)C)nc(OCCOC(=O)c2ccccc2)n1 51%
c1cc(-n2cnnn2)ccc1NC1=NCCC1 65.9%
O=c1cc(CO)oc(C(Nc2cccc([N+](=O)[O-])c2)c2ccccn2)c1O (stereo unspecified) 37.9%
N#Cc1ccc(OCc2nnc(-c3ccc([N+](=O)[O-])cc3)o2)cc1 60.7%
COc1ccc(C(=O)NC(=S)Nc2ccc(Cl)cn2)cc1OC 71.8%
Cc1ccc(S(=O)(=O)N2CCCC2C(=O)NCc2ccco2)cc1 (stereo unspecified) 31.4%
O=C(Nc1ccc(Br)c2cccnc12)c1ccc(Cn2cc([N+](=O)[O-])cn2)o1 34.6%
C=CCN(C(=O)Nc1ccc2oc(C)nc2c1)c1ccccc1 42.5%
CC(=O)c1c(C)[nH]c(C(=O)Nc2cc(S(=O)(=O)N(C)C)ccc2C)c1C 72.8%
CSC1=NCCN1C(=O)Cc1cccc2ccccc12 31.8%
Cc1ccc2c(Cl)c(C(=O)NCCCn3ccnc3)sc2c1 36.4%
O=C(CN1CCN(S(=O)(=O)c2ccc(F)cc2)CC1)NC1CC1 38.1%
CCOc1ccc(S(=O)(=O)Nc2nccs2)cc1 35.4%
Cc1ccc(C)c(S(=O)(=O)Nc2cccc(-n3cnnn3)c2)c1 64.8%
O=C(c1c(F)cccc1Cl)N1CCN(S(=O)(=O)c2ccc3c(c2)OCCCO3)CC1 55.2%
O=C(NCc1cccs1)C1CCN(S(=O)(=O)c2ccc3c(c2)OCCO3)CC1 136%
O=C(COC(=O)CCC(=O)c1cccs1)NCc1ccco1 33.7%
Cc1cnc(C(=O)N2CCCC(C(=O)c3ccc(C(F)(F)F)cc3)C2)cn1 (stereo unspecified) 36.7%
O=c1c2ccccc2nnn1CSc1nnnn1-c1ccccc1 84.3%
O=C(c1ccc(-c2ccccc2)cc1)C1CCCN(C(=O)c2cncs2)C1 (stereo unspecified) 71.3%
CCc1nnc(NS(=O)(=O)c2ccc(NS(=O)(=O)c3ccccc3)cc2)s1 52.4%
Cc1nc2cc(C(F)(F)F)ccc2n1CCNc1nc(-c2cc(Cl)c(N)c(Cl)c2)cs1 36.2%
Cc1ccc(N(C(=O)c2ccc(CN3CCOCC3)o2)C(C(=O)NCCC(C)C)c2cccs2)c(C)c1 (stereo unspecified) 33.7%
CN(C)c1nc(N)nc(CSc2nnnn2-c2cccc3ccccc23)n1 42.7%
COc1ccc(-c2csc(Cc3nc(O)cs3)n2)cc1 31.4%
O=C(NCc1ccccn1)c1c(O)c2c([nH]c1=O)CCCC2 82.1%
O=S(=O)(c1ccc(Br)cc1)c1nc(-c2ccccc2)oc1NCc1cccnc1 41.4%
CCOC(=O)c1cnc(SCC(=O)Nc2cccc(OC)c2)nc1N 34.7%
COc1ccc(CS(=O)/C(Cl)=C(/Cl)C(=O)Nc2ccc(OC)nc2)cc1 (stereo unspecified) 42.8%
Cc1cc(C)c(C#N)c(SCc2ccc3c(c2)OCO3)n1 41.7%
COc1cccc(Nc2ncccc2C(=O)O)c1 31.1%
O=C(c1ccc[nH]c1=S)N1CCN(S(=O)(=O)c2ccc(Br)cc2Cl)CC1 54.6%
CCn1c(NCCc2ccc(OC)c(OC)c2)nc2c1c(=O)n(C)c(=O)n2C 64.1%
O=C(NCCN1C(=O)S/C(=C\c2cccnc2)C1=O)c1ccc(S(=O)(=O)N2CCCC2)cc1 46.1%
Cc1ccnc(-n2sc3ccccc3c2=O)n1 19.8%
CC(C)NC(=O)CCCn1c(=S)[nH]c2cc3c(cc2c1=O)OCO3 56.3%
O=C(Cn1nc(CNc2ccc(Cl)cc2)[n+]2c1CCCCC2)c1ccc(Cl)cc1 36.3%
Cc1ccc(NC(=O)c2cc(-c3ccc(C)o3)nc3ccccc23)nc1 41.8%
CCOc1cccc2c1OC1(CCCCC1)N1N=C(c3cccnc3)CC21 (stereo unspecified) 31.1%
O=S(=O)(c1ccc(F)cc1)N1CCN(C(=S)NC2CCCC2)CC1 47.7%
Cc1cc(C(=O)N/N=C/c2ccccc2[N+](=O)[O-])c(C)o1 45.8%
Cc1ccccc1CN1C[C@@H]2C[C@@H](c3cn(C)nc3-c3ccccc3)N3CCC[C@@]23C1=O 83.1%
CSc1ccc(/C=N\NC(=O)COc2ccc(Cl)cc2Br)cc1 21.9%
Cn1c(SCC(=O)Nc2cccc(O)c2)nnc1-c1ccc(S(=O)(=O)N2CCOCC2)cc1 46.7%
Cc1ccccc1-n1nc(C)c2c1N=C1C(Cl)=CC(Cl)=CN1C2c1ccc(C(=O)O)cc1 (stereo unspecified) 34.7%
Cn1c(=O)c2c(nc(SCCNS(=O)(=O)c3ccccc3)n2C)n(C)c1=O 55.3%
O=C(NC1=NCCS1)[C@H](Cc1ccccc1)N1C(=O)c2ccccc2C1=O 46.9%
CN(C(=O)CSc1nnc(N)s1)c1c(N)n(Cc2ccccc2)c(=O)[nH]c1=O 36.5%
Cc1ccc(NC(=O)OCCNC(=O)c2ccncc2)cc1 59.5%
Cc1ccc(-c2cc(C(=O)N/N=C/C=C/c3ccco3)c3ccccc3n2)cc1C 30.4%
COc1ccc(-c2nnc(SC(C)C#N)o2)cc1 (stereo unspecified) 48.4%
Cc1ccc(S(=O)(=O)N2CCN(Cc3cccc(C)c3O)CC2)cc1 51.6%
Cc1ccc(-c2nc(SCC(=O)Nc3ccccc3OC(F)F)c3c(C)c(C(=O)O)sc3n2)cc1 42.3%
Cc1nc(SCC(=O)N2CC(=O)Nc3ccccc32)c2c(C)c(C)sc2n1 63%
COc1ccc(-c2nnn(CC(=O)N(CCO)C(C(=O)NC3CCCC3)c3ccc(F)cc3)n2)cc1 (stereo unspecified) -23.3%
CN(C(=O)COC(=O)c1cc(-c2ccco2)nc2ccccc12)C1CCS(=O)(=O)C1 (stereo unspecified) 65.5%
CC(C)CCn1cnc2c1c(=O)n(CC(=O)NC(N)=O)c(=O)n2Cc1ccccc1 40.9%
COc1ccc(OC)c(Nc2nc(-c3ccc(O)c(O)c3)cs2)c1 36.2%
COc1ccc(COCCN2CCN(S(=O)(=O)c3ccccc3)CCC2=O)cc1 44.4%
COC(=O)c1[nH]c2ccccc2c1NS(=O)(=O)c1ccc(OC)cc1OC 32.8%
O=C(CSc1nnc(-c2cccs2)n1Cc1ccccc1)N1CCc2ccccc2C1 147%
CCN(/N=C/c1ccccc1)c1cc(=O)n(C)c(=O)[nH]1 49.7%
CCn1c(SCC(=O)N/N=C/C=C/c2ccccc2[N+](=O)[O-])nnc1-c1ccccc1 37.3%
Cc1noc(C)c1S(=O)(=O)Nc1ccc(C(=O)N2CCN(c3ccc(F)cc3)CC2)cc1 51%
Cc1ccc(O)c(CNc2nc3ccccc3[nH]2)c1 -0.191%
Cc1ccccc1-c1nnn(CC(=O)c2ccc(S(=O)(=O)N3CCCC3)cc2)n1 216%
Cc1ccc(CCC(=O)Nc2ncc(Cc3cc(Cl)ccc3Cl)s2)o1 35.6%
COCc1cc(=O)[nH]c(SC)n1 -4.32%

Potency, active:
O=c1[nH]c2ccccc2n2c(-c3ccccc3)nnc12 25.1 µM
COc1ccc(C(=O)/C=C/Nc2ccccn2)cc1 15.8 µM
COc1cccc(/C=N\NC(=O)C2=NNC(=O)C2C)c1O (stereo unspecified) 17.8 µM
